# Source: PubChem BioAssay (National Center for Advancing Translational Sciences (NCATS))
# TDP1 cell CPT = qHTS for Inhibitors of human tyrosyl-DNA phosphodiesterase 1 (TDP1): qHTS in cells in presence of CPT. chicken DT40 Tdp1-/-;hTDP1 cells + 20 nM CPT, ATP luminescence, 48 h. actives 12% (n = 420,000). Potency, µM (highest dose often 46.2 µM), for inactives: top-dose activity change, negative = growth inhibition, actives largely listed as inhibitors; note: potency is the fitted concentration of half-maximal effect; % is set by controls: 0 for no effect and ±100 for the full control effect; nearly all actives have a fitted effect of over 55% in size
#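 Chicken DT40 Tdp1-/- cells complemented with human TDP1, 400 cells/well, exposed to compounds plus 20 nM camptothecin for at least 48 h at 37 C; viability read as ATP content by CellTiter-Glo luminescence.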
# DT40 TDP1 no CPT = qHTS for Inhibitors of human tyrosyl-DNA phosphodiesterase 1 (TDP1): qHTS in cells in absence of CPT. Potency, µM (titrated, usually from 46.2 µM), inactives show top-dose activity change, negative = growth inhibition, hits mostly inhibitors. DT40 Tdp1-/- hTDP1 cells, no CPT, ATP luminescence, 48 h. actives 15% (n = 420,000); note: potency is the fitted concentration of half-maximal effect; % is set by controls: 0 for no effect and ±100 for the full control effect; nearly all actives have a fitted effect of over 55% in size
#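 DT40 Tdp1-/-;hTDP1 cells, no CPT (DMSO vehicle only), 400 cells/well; compounds pin-transferred; ≥48 hr, 37 °C; CellTiter-Glo 30 min RT dark, luminescence read.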
# TGFb inhibitor = qHTS for Inhibitors of TGF-b | HepG2 CAGA-GFP TGF-b/SMAD3 reporter, GFP fluorescence, 18 h; TGF-beta stimulated, 500 pg/mL final | Potency, µM (doses to about 46.1 µM), without a hit: at the highest dose activity, negative = inhibition, most hits filed as inhibitors | actives 1.2% (n = 410,000); note: potency is the fitted concentration of half-maximal effect; % is set by controls: 0 for no effect and ±100 for the full control effect; nearly all actives have a fitted effect of over 65% in size
#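 HEPG2 CAGA-GFP reporter cells (1000/well, DMEM with 1% FBS) received compounds, then recombinant TGF-beta at 500 pg/mL final for 18 hours at 37 degrees C. Per-cell GFP summed per well was normalised to unstimulated and stimulated DMSO controls before curve fitting.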
# HepG2 tox = qHTS for Inhibitors of TGF-b: Cytotox Counterscreen; HepG2 CAGA-GFP viability, ATP luminescence, 18 h; Potency, µM (series often up to 46.1 µM), without a hit: top-dose activity change, negative = cytotoxicity, actives largely listed as cytotoxic; actives 0.76% (n = 410,000); AID 588856, 2011; note: potency is the fitted concentration of half-maximal effect
#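 CellTiter-Glo luminescence gave cytotoxicity after 18 hours at 37 degrees C. The cells were HepG2 CAGA-GFP in 1% FBS DMEM, stimulated with 500 pg/mL TGF-beta after compound addition. %Activity was normalised to no-cell wells (complete cell-killing) and DMSO (no toxicity), and curves were fitted and classified.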
# IL1B secr inh = qHTS for Inhibitors of Inflammasome Signaling: IL-1-beta AlphaLISA Primary Screen | actives 4.7% (n = 360,000) | AID 743279, 2014 | THP-1 LPS/ATP IL-1B secretion, AlphaLISA, 16 h; active compounds read low | activity change, % at 57.5 µM; in the data active = activity change below about -50%; inconclusive = mostly about -30% to -49%; note: % is set by controls: 0 for no effect and ±100 for the full control effect
#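 THP-1 cells pretreated 1 hr with compounds (up to 57.5 uM final), then stimulated with LPS (250 ng/mL final) plus ATP (1.25 mM final); secreted IL-1B measured by AlphaLISA after 16 hr, decreased signal indicating inhibition.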
# ASM inhibitor = Inhibitors of Secretory Acid Sphingomyelinase (S-ASM): qHTS | placental ASM, HMU-PC fluorogenic substrate, 60 min | Sphingomyelin phosphodiesterase (Homo sapiens), P17405 | actives 0.006% (n = 340,000) | Potency, µM (doses to about 57.5 µM), without a hit: at the highest dose activity change, negative = inhibition, hits mostly inhibitors; note: potency is the fitted concentration of half-maximal effect
# Target sequence (P17405 47-631 limits assumed): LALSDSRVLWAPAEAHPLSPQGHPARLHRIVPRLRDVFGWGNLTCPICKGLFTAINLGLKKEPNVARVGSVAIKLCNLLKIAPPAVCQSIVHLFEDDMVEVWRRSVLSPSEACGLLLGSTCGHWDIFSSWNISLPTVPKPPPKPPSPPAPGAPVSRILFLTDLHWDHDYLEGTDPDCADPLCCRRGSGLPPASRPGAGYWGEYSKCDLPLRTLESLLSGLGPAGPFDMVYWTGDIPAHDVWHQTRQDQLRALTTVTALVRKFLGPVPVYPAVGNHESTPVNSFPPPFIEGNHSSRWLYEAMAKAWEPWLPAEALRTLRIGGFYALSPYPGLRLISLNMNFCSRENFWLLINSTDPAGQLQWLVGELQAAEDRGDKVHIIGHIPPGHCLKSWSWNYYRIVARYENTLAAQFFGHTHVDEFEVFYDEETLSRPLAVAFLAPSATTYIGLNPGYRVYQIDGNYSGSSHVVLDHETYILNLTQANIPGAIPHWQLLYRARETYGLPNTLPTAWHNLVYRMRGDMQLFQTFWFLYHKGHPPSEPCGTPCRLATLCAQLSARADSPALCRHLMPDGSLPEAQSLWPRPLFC
#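 Fluorescence read-out (Ex 386 nm, Em 447 nm) after stopping the reaction at pH 10. Enzyme: ASM from human placenta; substrate HMU-PC0, 9 uM final; 60 min, 37 °C. Compound preincubation 10 min, ambient temperature.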
# * = called active by the depositor; i = inactive; ? = inconclusive; / = no result given. Shown are actives, neighbours in structure and some others; about 19% of the full set was active somewhere. Unless noted, calls come from the whole dose curve; as a rule, active = well fitted curve in the direction sought with a large enough effect; inconclusive = small, poorly fitted or top-dose-only effect, or another doubt; inactive = no such curve, though single readings can be large; an effect the other way counts as inactive or inconclusive.
SMILES,TDP1 cell CPT,DT40 TDP1 no CPT,TGFb inhibitor,HepG2 tox,IL1B secr inh,ASM inhibitor
CC(=O)c1ccc(-c2ccc(C(=O)N3CCCc4ccccc43)o2)cc1,?,?,-4.3%,44.9%,?,8.5%
CC(=C/c1ccc(C(C)C)cc1)/C=N/NC(=O)Cn1nc(C)cc1C,?,29.1µM*,?,-9.8%,-13.6,-1.9%
COc1cc(OC)c(OC)cc1/C=C/c1nc2cc3ccccc3cc2c(=O)n1-c1ccccc1Br,?,?,13.8%,5.2%,/,/
COc1ccccc1N1CCN(C2CC(=O)N(c3ccc(F)cc3)C2=O)CC1 (stereo not given),-3.0%,18.5%,-3.9%,17.1%,0.0,1.0%
Cc1cc(NCc2ccccn2)n2ncc(-c3ccccc3)c2n1,0.164µM*,0.146µM*,?,-40.6%,-7.5,12.7%
COc1ccc(CCNC(=O)C2CCCN(S(=O)(=O)c3ccc(F)cc3)C2)cc1 (stereo not given),?,16.4µM*,4.7%,-16.8%,-0.5,/
Cc1ccc(C(c2nnnn2Cc2ccccc2)N2CCN(Cc3ccncc3)CC2)cc1 (stereo not given),?,?,-4.1%,0.9%,/,/
CC1=NN(c2nc(-c3ccccc3)cs2)C(=O)C1N=Nc1ccccc1 (stereo not given),?,14.6µM*,-8.2%,-19.6%,2.5,-13.8%
CCCCCCNS(=O)(=O)c1ccc(Cl)s1,-15.1%,?,0.0%,-38.2%,1.1,-7.7%
CCC(=O)Nc1ccccc1-c1nnn(CC(=O)N2c3ccccc3CC2C)n1 (stereo not given),?,-22.3%,-0.8%,-4.8%,-6.2,-1.0%
CCCCCCC(=O)N1CCC(c2nc3c(nnn3Cc3ccccc3Cl)c(=O)[nH]2)CC1,18.4µM*,?,?,-91.8%,-15.6,?
O=S(=O)(c1cccs1)N1CCN(CCOc2ccc(Cl)cc2)CC1,?,?,?,-32.6%,-59.1*,-1.8%
COc1cc(C(O)c2nc(-c3cccc(NC(C)=O)c3)cs2)ccc1F (stereo not given),?,16.4µM*,6.7%,-20.0%,19.1,/
Cn1nc(C(=O)Nc2ccccc2N2CCOCC2)ccc1=O,-28.5%,?,-7.8%,-2.8%,0.9,1.3%
COC(=O)[C@@]1(Cc2ccc(F)cc2)[C@H]2c3cc(C(=O)N4CCCC4)n(CCN4CCNC4=O)c3C[C@H]2CN1C(=O)c1ccccc1,-8.0%,-18.2%,/,/,0.0,/
CCOC(=O)C1(Cc2cccc(F)c2)CCN(Cc2cn(CC)nc2C)CC1,1.2%,?,-10.0%,-20.2%,-20.3,2.7%
CCOC(=O)c1ccc(NC(=O)C(C)N2C(=O)c3ccccc3C2=O)cc1 (stereo not given),-0.4%,-6.1%,0.5%,0.9%,26.6,-3.5%
CC(C)(C)n1nnnc1C(c1cccs1)N(Cc1cccnc1)Cc1ccccc1Cl (stereo not given),?,18.4µM*,17.8µM*,-32.0%,-11.8,1.9%
COc1ccc(CCNC(=O)c2nnn(-c3cccc(C)c3)c2N)cc1OC,?,?,-16.6%,-1.4%,-8.5,-5.6%
Cc1ccc(CCNC(=O)c2cc3sccc3n2Cc2ccc(Cl)cc2)cc1,-16.1%,-7.6%,-15.1%,-18.5%,/,/
O=C(NC1CCCCC1)C(c1ccc(F)cc1)N(Cc1ccco1)C(=O)c1ccccn1 (stereo not given),0.82µM*,-24.5%,-7.1%,-6.0%,-8.1,4.5%
COCc1cc(=O)[nH]c(Nc2nc3ccc(C)cc3o2)n1,4.61µM*,4.61µM*,?,-4.1%,-18.9,-1.6%
